Reference: PubChem BioAssay AID588342 (National Center for Advancing Translational Sciences (NCATS), 2011)
Out of some 360,000 compounds screened, about 25,000 (6.9%) were called active. Another 9% or so got no clear call; they are omitted. Calls come from the whole dose curve; as a rule, active = well fitted inhibition curve with a large enough effect; inconclusive = small, poorly fitted or top-dose-only effect; inactive = flat fitted curve, though single readings scatter. The entries come from a sample that favours actives as a whole.

Each compound was assayed against Luciferin 4-monooxygenase (Photinus pyralis) (UniProt P08659) (assay: qHTS profiling assay for firefly luciferase inhibitor/activator using purifed enzyme and Km concentrations of substrates (counterscreen for miR-21 project)). Conditions: purified FLuc, luminescence inhibition; series mostly up to 57.5 µM; activity change, negative = inhibition: at the top concentration.
Chain of Luciferin 4-monooxygenase (Photinus pyralis) (P08659 whole entry, looked up): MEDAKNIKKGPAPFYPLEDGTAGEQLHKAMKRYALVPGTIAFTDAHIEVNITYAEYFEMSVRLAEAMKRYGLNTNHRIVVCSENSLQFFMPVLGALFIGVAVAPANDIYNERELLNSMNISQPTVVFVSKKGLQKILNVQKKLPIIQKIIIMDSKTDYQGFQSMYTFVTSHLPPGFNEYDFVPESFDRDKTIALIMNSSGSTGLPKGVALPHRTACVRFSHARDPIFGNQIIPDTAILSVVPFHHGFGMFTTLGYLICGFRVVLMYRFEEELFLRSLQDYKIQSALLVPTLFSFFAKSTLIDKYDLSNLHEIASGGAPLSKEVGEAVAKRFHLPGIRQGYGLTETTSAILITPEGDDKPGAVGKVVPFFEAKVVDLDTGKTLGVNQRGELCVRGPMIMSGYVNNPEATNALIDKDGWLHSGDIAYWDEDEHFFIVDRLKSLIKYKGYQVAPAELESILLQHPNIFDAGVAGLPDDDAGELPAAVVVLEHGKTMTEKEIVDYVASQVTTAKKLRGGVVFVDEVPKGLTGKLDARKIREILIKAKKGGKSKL
How it was run: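 Purified P. pyralis luciferase (10nM final) with 10uM D-luciferin and 10uM ATP (Km levels) in 50mM Tris acetate pH 7.5, 10mM Mg acetate, 0.01% Tween-20, 0.05% BSA; qHTS 6-point titration, ~60 µM downward; luminescence read.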
Note: nearly all actives have a fitted effect of over 55% in size.
Potency is the fitted concentration of half-maximal effect.
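Throughout, for activity change, negative = inhibition: plate controls were vehicle for no effect and reference inhibitor for full effect.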

| Structure (SMILES) | activity change, negative = inhibition | Potency |
| --- | --- | --- |
| CCOC(=O)c1cc(NC(=O)c2ccc(F)cc2)c(=O)n2c1oc1ccccc12 | -2.27% (inactive) | – |
| COc1cccc(NC(=O)NCCN2CCCCC2)c1 | -1.18% (inactive) | – |
| Cc1cc(Cl)ccc1OCCCC(=O)NCc1ccncc1 | -4.06% (inactive) | – |
| COc1cc(CNC(=O)c2cc3n(n2)CCCN(Cc2cccc(F)c2)C3=O)cc(OC)c1OC | 4.25% (inactive) | – |
| CCOC(=O)CCCNC(=O)COC(=O)/C=C/c1ccc2c(c1)OCO2 | -6.33% (inactive) | – |
| CNC(=O)COC(=O)c1cc(-c2ccc(OC)cc2)nc2ccccc12 | – | 5.36 µM (active) |
| COC(=O)c1ccc(OC)c(Cn2c(=O)n(Cc3ccccc3)c(=O)c3c2c2cc(OC)ccc2n3C)c1 | -0.797% (inactive) | – |
| CCOc1ccc(NC(=O)c2cn(C3CCCCC3)c(=O)c3c2c2ccccc2n3C)cc1 | 0.366% (inactive) | – |
| Cc1ccc(S(=O)(=O)Cc2cc(-c3ccc(Cl)cc3)no2)cc1 | -13% (inactive) | – |
| Cc1ccccc1CN1CCN(C(=O)c2cccc(F)c2)CC1 | 4.88% (inactive) | – |
| Cc1[nH]nc(-c2ccc(OCc3cnn(-c4ccccc4)c3)cc2O)c1Oc1ccc(Cl)cc1 | 0.697% (inactive) | – |
| O=C(CN1CCCCCC1)Nc1ccc(Br)cc1Br | – | 16.9 µM (active) |
| CC1CCC(NS(=O)(=O)c2ccc3c(c2)CC(=O)N3)CC1 (stereo not drawn) | 2.55% (inactive) | – |
| COc1ccc(-n2c(=O)c3ccccc3n(Cc3ccccc3Cl)c2=O)cc1 | -3.28% (inactive) | – |
| O=C(c1nnc(-c2ccc(Cl)cc2)o1)C1CCCC1 | – | 5.36 µM (active) |
| Cc1nnc2n1N=C(c1ccccc1)CS2 | -2% (inactive) | – |
| CCNC(=O)c1cc2n(n1)CCCN(Cc1ccc(C)cc1)C2=O | -0.387% (inactive) | – |
| Cc1ccsc1C(=O)OCC(=O)c1cc(C)n(CC2CCCO2)c1C (stereo not drawn) | – | 0.151 µM (active) |
| Cc1ccccc1NC(=O)CSc1ccc2nnc(-c3ccccn3)n2n1 | -2.1% (inactive) | – |
| CCCCCn1c(=O)[nH]c2cc(C(=O)Nc3cc(C)cc(C)c3)ccc2c1=O | 2.7% (inactive) | – |
| O=C(NCc1ccco1)C1CCCN1S(=O)(=O)c1ccccc1C(F)(F)F (stereo not drawn) | -1.66% (inactive) | – |
| Cc1cc(N2CCOCC2)nc(-c2ccc(Br)cc2)n1 | -5.76% (inactive) | – |
| COC(=O)[C@@H]1CCCN1C(=O)c1cc(COc2cccc3cccnc23)on1 | -2.66% (inactive) | – |

| Structure (SMILES) | activity change, negative = inhibition | Potency |
| --- | --- | --- |
| O=C(Oc1ccc(-c2nnco2)cc1)c1ccc(F)c(S(=O)(=O)N2CCOCC2)c1 | 4.2% (inactive) | – |
| COc1ccc(NC(=O)NCc2ccc3c(c2)OCO3)c(OC)c1 | 6.28% (inactive) | – |
| COc1ccc(/C(N)=N/OC(=O)Cc2ccccc2)cc1 | – | 19 µM (active) |
| COc1cc(OC)c(/C=N/NC(=O)c2ccc([N+](=O)[O-])cc2)cc1Br | -14.7% (inactive) | – |
| CCOc1ccc(NC(=O)CCC(=O)N2CC(C)Oc3ccc(C)cc32)cc1 (stereo not drawn) | 1.52% (inactive) | – |
| C/C(=C\C(=O)c1cccnc1)Nc1ccc(C)c(C)c1 | – | 6.75 µM (active) |
| CC(=O)NC(CC(=O)Nc1cccc(S(=O)(=O)N2CCCC2)c1)c1ccccc1 (stereo not drawn) | -3.53% (inactive) | – |
| CC(=NCC1CCCO1)c1c(O)[nH]c(=O)[nH]c1=O (stereo not drawn) | 2.32% (inactive) | – |
| COC(=O)c1cc(OC)ccc1-c1ccc(OC)cc1 | 0.668% (inactive) | – |
| CC(Oc1ccc(Br)cc1)C(=O)NC1CCCCCC1 (stereo not drawn) | -13% (inactive) | – |
| CC(C)(C)c1cc(=O)n2c(nc3ccccc32)[nH]1 | – | 21.3 µM (active) |
| O=C(Nc1ccc(Cl)cc1)c1ccsn1 | – | 12 µM (active) |
| Nc1nc(SCC(=O)Nc2ccc(Cl)c([N+](=O)[O-])c2)n[nH]1 | -12.4% (inactive) | – |
| Cc1oc(-c2ccccc2)nc1Cn1c(SCc2cccc(C(F)(F)F)c2)nc2cccnc21 | -14.9% (inactive) | – |
| COc1ccc(CNC(=O)C2=Cc3cccc(OC)c3OC2)cc1OC | 0.464% (inactive) | – |
| COc1ccc(C(C(O)C(=O)c2c[nH]c3ccccc23)N2CCN(c3ccccc3)CC2)cc1 (stereo not drawn) | 1% (inactive) | – |
| Nc1cccc(-c2cc(-c3ccccc3)nc(-c3cccc(N)c3)n2)c1 | 1.65% (inactive) | – |
| O=C(CCS(=O)(=O)c1ccccc1)Nc1nc2c(s1)CCCC2 | -2.31% (inactive) | – |
| Cc1nn2c(=O)cc(COC(=O)CNC(=O)c3ccc(F)cc3)nc2s1 | 2.08% (inactive) | – |
| O=C(/C=C/c1ccccc1)c1ccoc1 | – | 15.1 µM (active) |
| O=C(CSc1ncnc2scc(-c3ccccc3)c12)NCc1ccc2c(c1)OCO2 | 1.67% (inactive) | – |
| Cc1ccc(N=Cc2c(O)n(-c3nccs3)c(=O)c3ccccc23)c(C)c1 | 6.42% (inactive) | – |
| O=C(CN1CCCSc2ccccc21)N1CCN(S(=O)(=O)c2cccc(F)c2)CC1 | -1.34% (inactive) | – |

| Structure (SMILES) | activity change, negative = inhibition | Potency |
| --- | --- | --- |
| COc1cc(C(=O)OCc2ccc([N+](=O)[O-])cc2)cc(OC)c1OC | 2.68% (inactive) | – |
| O=C(NCCc1ccccn1)c1cccnc1Oc1ccc(Cl)cc1 | -0.702% (inactive) | – |
| Cc1ccccc1NC(=O)Cc1nc(COC(=O)c2cccnc2Cl)cs1 | 5.2% (inactive) | – |
| CCOc1cc(C(=O)O)ccc1OCCOc1ccccc1 | -1.63% (inactive) | – |
| Cc1c(CC(=O)NCCCCCC(=O)O)c(=O)oc2cc3occ(-c4ccccc4)c3cc12 | – | 19 µM (active) |
| COc1ccc(S(=O)(=O)NCCSc2nnnn2-c2ccccc2)cc1 | 7.96% (inactive) | – |
| COc1ccccc1Nc1cc(C(=O)NCCCN(C)C2CCCCC2)c2ccccc2n1 | -13.2% (inactive) | – |
| CSc1ccc(CCNC(=O)CS(=O)(=O)Cc2nc(-c3ccccc3F)oc2C)cc1 | 1.16% (inactive) | – |
| COc1cc(Cl)c(C)cc1NC(=O)CSc1nnc(-c2ccco2)n1CC(C)C | -17.6% (inactive) | – |
| O=c1[nH]c(N2CCOCC2)nc2ccccc12 | -0.212% (inactive) | – |
| CCCc1cc(-c2nc(-c3ccc(C)cc3)cs2)ccn1 | – | 23.9 µM (active) |
| COc1ccc2[nH]c(C(=O)N/N=C/c3cc(OC)c(OC)c(OC)c3)cc2c1 | – | 12 µM (active) |
| COc1cc(C(=O)OC2CCOC2=O)c([N+](=O)[O-])cc1OC (stereo not drawn) | 0.894% (inactive) | – |
| CCc1ccc(NC(=O)C2CCCN2S(=O)(=O)c2ccc3nc(-c4ccccc4)[nH]c3c2)cc1 (stereo not drawn) | -18.6% (inactive) | – |
| COc1ccccc1OCCCn1c(-c2ccc(Cl)cc2)nc2ccccc2c1=O | 1.48% (inactive) | – |
| CN(CC(=O)Nc1ccccc1F)S(=O)(=O)c1ccc2c(c1)c(=O)n(C)c(=O)n2C | -1.96% (inactive) | – |
| COc1ccc(NC(=O)CSc2nc(NS(=O)(=O)c3ccc(C)cc3)cc(=O)[nH]2)cc1 | -1.83% (inactive) | – |
| O=C(CNC(=O)c1ccc(F)cc1)c1ccccc1 | – | 19 µM (active) |
| c1ccc2sc(NN=C3CCCC3)nc2c1 | – | 2.69 µM (active) |
| COc1ccc(NC(=O)CN2C(=O)CSC2=O)cc1 | -17.3% (inactive) | – |
| Cc1c(Cl)cccc1NC(=O)N1CCN(C(=O)c2nsc3ccccc23)CC1 | 1.68% (inactive) | – |
| CCCCn1c(=N)c(S(=O)(=O)c2ccccc2)cc2c(=O)n3cccc(C)c3nc21 | 2.9% (inactive) | – |
